Assay results from the supplement of paper PMC4840960.

Tested on: E18 rat cortical neuron-glia co-culture
Test: fiber score / MBP score (myelination specific beyond OL differentiation) (ratio); higher = more myelination-specific MBP alignment
Details: 5 µM; treatment time: 8 days (DIV5-DIV13)
Procedure, shortened: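 Papain-dissociated primary E18 rat cortical co-cultures, plated at 20,000 cells/well on poly-d-lysine/laminin 96-well plates, were exposed to library compounds at 1 or 5 µM in myelination medium between DIV5 and DIV13. Following fixation in 4 % paraformaldehyde, cultures were stained for MBP, Olig2 and DAPI, and four 10X fields per well were analysed in duplicate wells. Values are the ratio of fiber score (continuous MBP fiber length per Olig2+ nucleus) to MBP score (thresholded MBP area × intensity per Olig2+ nucleus).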

SMILES	fiber score / MBP score
CC(C)NCC(O)COc1cccc2ccccc12 (stereo not drawn) [Propranolol]	0.95
CC(=O)NC[C@H]1CN(c2ccc(N3CCOCC3)c(F)c2)C(=O)O1 [linezolid]	0.929
O=C1Nc2ccccc2/C1=C1/Nc2ccccc2C1=O [Indirubin]	0.71
C#C[C@]1(O)CC[C@H]2[C@@H]3CCC4=CC(=O)CC[C@@H]4[C@H]3CC[C@@]21C [Norethindrone]	0.877
Brc1c(NC2=NCCN2)ccc2nccnc12 [Brimonidine]	0.784
Cn1nnc2c(C(N)=O)ncn2c1=O [Temozolomide]	0.773
Cc1ccc(-c2cc(C(F)(F)F)nn2-c2ccc(S(N)(=O)=O)cc2)cc1 [Celecoxib]	1.01
C[C@@H]1C[C@H]2[C@@H]3CCC4=CC(=O)C=C[C@]4(C)[C@@]3(F)[C@@H](O)C[C@]2(C)[C@H]1C(=O)CO [Desoximetasone]	0.758
CC(=O)OCC(=O)[C@@]1(O)CC[C@H]2[C@@H]3CCC4=CC(=O)CC[C@]4(C)[C@H]3C(=O)C[C@@]21C [Cortisone acetate]	0.732
CCOC(=O)c1ccc(OC(=O)CCCCCNC(=N)N)cc1 [Gabexate]	0.799
CN(C)[C@@H]1C(O)=C(C(N)=O)C(=O)[C@@]2(O)C(O)=C3C(=O)c4c(O)cccc4C[C@H]3C[C@@H]12 [Sancycline]	0.714
CCN(CC)CCNC(=O)c1cc(Cl)c(N)cc1OC [Metoclopramide]	0.91
COc1cc2nc(N(C)CCCNC(=O)C3CCCO3)nc(N)c2cc1OC (stereo not drawn) [Alfuzosin]	0.636
